Data on 20 compounds can be found in PubChem BioAssay (EPA / NIEHS).

Structures are written as SMILES. Inconclusive results are not listed. Activity calls are given as the source filed them. How the source made its calls, unless noted: active means hit-call score of the fitted dose curve at least 0.9, where 1 is the maximum; inconclusive means response in the unintended direction; inactive means score below 0.9.

Experiment [1] can be described thus: CEETOX_H295R_MTT_cell_viability: Viability Assessment in the CeeTox HT-H295R MTT Assay (AID 2283718; active means hit-call score of the fitted dose curve at least 0.9, where 1 is the maximum; inactive means score below 0.9;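 on AC50: curve fitted both ways so AC50 may mark viability loss or gain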). In outline:
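H295R cells prestimulated 48 h with 10 uM forskolin, then exposed 48 h to test chemical (0.1% DMSO final). Viability by MTT (0.5 mg/ml, 4 h, 37 C), absorbance 570/650 nm; percent change versus DMSO, bidirectional fit.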

Experiment [2] has as its system Thyroperoxidase (TPO), gene 54314. In words: CCTE_Simmons_AUR_rTPO: CCTE's Amplex UltraRed Assay for Thyroperoxidase (TPO) Inhibition, Simmons Lab (AID 2283662).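 On AC50: potency for loss of signal meaning inhibition of peroxidase activity.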 In a few lines: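 Rat thyroid microsomal TPO + 25 uM AUR in 200 mM K phosphate; cpd 5 nM–87.5 uM [final], 8 conc, 0.5% DMSO; 300 uM H2O2 starts rxn; 37C dark 30 min; endpoint FI 544/590 nm; n=3.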
In experiment [3] the target is Luciferin 4-monooxygenase (Photinus pyralis) (UniProt P08659). In words: CCTE_Simmons_QuantiLum_inhib_2: CCTE's Firefly Luciferase Inhibition Assay, Simmons Lab (AID 2283767).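 On AC50: potency for inhibitors that lower luciferase luminescence relative to DMSO.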 In a few lines:
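First, 5 ng purified luciferase in phosphate buffer with BSA is dispensed per well. Next, test chemicals (5 nM to 87.5 uM final, 0.5% DMSO) are added and incubated 30 min at 37C in darkness. Finally, luciferin reagent is injected and luminescence read kinetically.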

A short description of experiment [4]: CCTE_Simmons_CellTiterGLO_HEK293T: Viability Assessment in CCTE's Assays for Thyroperoxidase (TPO) Inhibition, Simmons Lab (AID 2283665).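 On AC50: cells exposed to compound for 24 h before readout; actives reduce ATP signal below DMSO vehicle meaning cytotoxicity.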 In a few lines: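 Cells were seeded overnight, then exposed to an eight-point series up to 87.5 uM final for 24 hours. CellTiter-Glo reagent was added and luminescence read after 20 min, giving ATP-based viability versus DMSO.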

Experiment [5] is described as follows: STM_H9_OrnCyssISnorm_ratio: Stemina devTOX quickPredict H9 human embryonic stem cell (hESC)-based Assay for Ornithine (ORN):Cystine (CYSS) Ratio (AID 2283714). In a few lines:
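H9 hESC, 72h, q24h re-dose; last-day media → acetonitrile deproteinization → UPLC-HRMS. ORN:CYSS ratio from isotope-normalized EIC areas, vs 0.1% DMSO; MTX references on each plate.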

A short description of experiment [6]: ACEA_AR_antagonist_AUC_viability: ACEA Biosciences xCELLigence Real-Time Cell Analysis on Androgen Receptor Antagonism for Viability (AID 2283776).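 Further: 22Rv1 human prostate cancer cells growing on impedance electrode plates; area under impedance growth curve at 80 h after dosing as viability; hits lower the growth signal relative to DMSO meaning cytotoxicity.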 In a few lines: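 Real-time electrical impedance tracks 22Rv1 proliferation after continuous compound exposure (top 100 uM final, 1:4 steps, 8 concentrations). The 80 h area-under-curve serves as the cytotoxicity readout relative to DMSO.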

Experiment [7] can be described thus: Tanguay_ZF_120hpf_PFIN_legacy: (Legacy) Oregon State University Tanguay Lab 120 Hour Post-fertilization zebrafish Assay for Pectoral Fin Malformation (AID 2283648).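 Further: each larva judged yes or no for fin defect by brightfield with dead larvae skipped.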 In outline:
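Scoring of pectoral fin malformation was binary, made at 120 hpf on larvae exposed statically from 6 hpf after enzymatic chorion removal. Activity was fitted upward relative to DMSO controls at 0.64% (vol/vol).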

Experiment [8] can be described thus: Tanguay_ZF_120hpf_CFIN_legacy: (Legacy) Oregon State University Tanguay Lab 120 Hour Post-fertilization zebrafish Assay for Caudal Fin Malformation (AID 2283649). In a few lines: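 Single dechorionated 5D wild-type embryos are dosed at 6 hpf (final DMSO 0.64%) and held statically at 28C. Caudal fin malformation is recorded as present or absent at 120 hpf under brightfield, excluding dead embryos.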

The nature of experiment [9]: Tanguay_ZF_120hpf_PIG_legacy: (Legacy) Oregon State University Tanguay Lab 120 Hour Post-fertilization zebrafish Assay for Pigmentation Malformation (AID 2283650). In a few lines: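 Endpoint is incidence of abnormal pigmentation at 120 hpf in dechorionated 5D zebrafish exposed singly from 6 hpf at 28C, DMSO vehicle at 0.64%. Embryos dying by 24 or 120 hpf are excluded from scoring.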

Experiment [10] in a line: Tanguay_ZF_120hpf_CIRC_legacy: (Legacy) Oregon State University Tanguay Lab 120 Hour Post-fertilization zebrafish Assay for Circulatory Malformation (AID 2283651). In outline:
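Embryos are dechorionated at 4 hpf, plated one per well at 6 hpf, then held under static exposure at 28C until 120 hpf. Malformations are recorded as binary calls; mortality excludes other endpoints.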

Experiment [11] in a line: Tanguay_ZF_120hpf_SWIM_legacy: (Legacy) Oregon State University Tanguay Lab 120 Hour Post-fertilization zebrafish Assay for Swim Bladder Malformation (AID 2283654).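 Further: swim bladder malformation in each larva scored yes or no under brightfield.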 In outline:
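Static waterborne exposure of single dechorionated Tropical 5D zebrafish embryos, 6–120 hpf, 28C, 0.64% DMSO final. Read-out: swim bladder malformation, present/absent, relative to DMSO negative control; trimethyltin chloride 5uM served as positive control.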

Experiment [12] in a line: Tanguay_ZF_120hpf_TRUN_legacy: (Legacy) Oregon State University Tanguay Lab 120 Hour Post-fertilization zebrafish Assay for Truncated Body (AID 2283655). In outline:
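Single dechorionated zebrafish embryos received test chemical from 6 hpf in 0.64% DMSO, kept at 28C. At 120 hpf, brightfield inspection noted any truncated body.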

Experiment [13] in a line: Tanguay_ZF_120hpf_NC_legacy: (Legacy) Oregon State University Tanguay Lab 120 Hour Post-fertilization zebrafish Assay for Notochord and Tail Malformation (AID 2283656). In a few lines:
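Binary scoring of notochord distortion by brightfield microscopy; embryos dying were not scored. Wild-type Tropical 5D embryos, chorion removed, exposed singly and statically from 6 to 120 hpf, 28C, sealed, 0.64% DMSO.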

Experiment [14] can be described thus: Tanguay_ZF_120hpf_TR_legacy: (Legacy) Oregon State University Tanguay Lab 120 Hour Post-fertilization zebrafish Assay for Touch Response (AID 2283667). In a few lines:
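Readout is presence or absence of touch response in 120 hpf zebrafish larvae, assessed by brightfield observation after continuous static exposure at 28C. Final vehicle was 0.64% (vol/vol) DMSO.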

Experiment [15] is described as follows: Tanguay_ZF_120hpf_ActivityScore_legacy: (Legacy) Oregon State University Tanguay Lab 120 Hour Post-fertilization zebrafish Assay Score for Activity (AID 2283742). In outline:
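In this whole-embryo screen, dechorionated zebrafish were exposed from 6 hpf until 120 hpf at 28C under a 0.64% DMSO vehicle. Developmental malformations and death were recorded by brightfield microscopy as binary endpoints.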

Experiment [16] is described as follows: ACEA_AR_agonist_AUC_viability: ACEA Biosciences xCELLigence Real-Time Cell Analysis on Androgen Receptor Agonism for Viability (AID 2283775). In a few lines: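 22Rv1 cells; impedance growth kinetics; 8-pt 1:4 dilutions from 100 uM top final, ≤0.5% DMSO; n = 2; 80 h read; AUC viability, loss-of-signal vs DMSO.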

Chain of Luciferin 4-monooxygenase (Photinus pyralis) (P08659 whole entry, looked up): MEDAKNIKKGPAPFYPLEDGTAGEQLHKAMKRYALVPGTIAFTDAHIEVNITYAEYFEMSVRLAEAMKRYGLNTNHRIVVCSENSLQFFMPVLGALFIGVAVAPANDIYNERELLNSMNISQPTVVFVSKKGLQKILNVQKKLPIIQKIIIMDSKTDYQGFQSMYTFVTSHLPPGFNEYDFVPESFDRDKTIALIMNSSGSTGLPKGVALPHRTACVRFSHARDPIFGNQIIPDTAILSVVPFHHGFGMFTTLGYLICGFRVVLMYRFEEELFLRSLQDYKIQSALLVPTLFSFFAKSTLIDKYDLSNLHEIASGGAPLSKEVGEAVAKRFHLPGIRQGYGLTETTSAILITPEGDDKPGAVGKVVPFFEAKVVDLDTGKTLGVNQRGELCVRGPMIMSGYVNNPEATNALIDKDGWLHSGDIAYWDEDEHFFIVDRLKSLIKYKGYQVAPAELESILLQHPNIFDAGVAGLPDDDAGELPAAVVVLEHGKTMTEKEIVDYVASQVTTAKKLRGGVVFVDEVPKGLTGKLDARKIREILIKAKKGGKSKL

In the case of `C=CC(C)(C)O`, the call in [1] was inactive.
Usually AC50 stands for the concentration giving half of the maximal activity seen. With `CN(C)c1ccc(O)c2c1C[C@H]1C[C@H]3[C@H](N(C)C)C(=O)C(C(N)=O)=C(O)[C@@]3(O)C(=O)C1=C2O`, in experiment [2], the AC50 is 0.607 µM (active). The call in experiment [3] was inactive.
Regarding `CC(C)=CCCC(C)CC=O` (centres undefined), the compound was called inactive in experiment [2], in experiment [4] and in experiment [3].
With `CCN(CC)CCOC(=O)c1ccc(N)cc1`, the result in experiment [5] and in experiment [6] was inactive.
For `COc1ccc(O)cc1`, the AC50 in experiment [2] is 8.4 µM (active); in experiment [4], 34.2 µM (active). For the same compound, the outcome in experiment [3] was inactive.
`CCCCCCCCCCCCCOS(=O)(=O)O`: the AC50 in experiment [2] is 42.6 µM (active); in experiment [4] it was 32.5 µM (active). Besides, the compound was classed as inactive in experiment [3] and in experiment [6].
For `COc1cc(C(C)(C)C)c(O)c(C(C)(C)C)c1`, the AC50 in [2] was 2.32 µM (active); in experiment [4], 26.8 µM (active). Further, the compound was called inactive in [3].
`O=C(Cl)c1cccc(C(=O)Cl)c1`: the AC50 in experiment [2] was 7 µM (active). Moreover, the outcome in experiment [4] and in experiment [3] was inactive.
As for `C=CCOc1nc(OCC=C)nc(OCC=C)n1`, in experiment [1], the compound was classed as inactive.
With `CCCCc1ccc(N)cc1`, the results for the AC50 in experiment [2] and in [4] were 0.00854 µM (active) and 17.4 µM (active), respectively. Further, the compound was classed as inactive in experiment [3].
As for `CSc1nc(NC2CC2)nc(NC(C)(C)C)n1`, the compound was classed as inactive in experiment [2], in experiment [4], in [1] and in experiment [3].
As for `c1ccc2[nH]ccc2c1`, in experiment [2], the AC50 is 1.14 µM (active). The compound was classed as inactive in experiment [4] and in [3].
With `CC(C)c1cccc(O)c1`, the AC50 in experiment [2] was 25.9 µM (active). Also, the outcome in [4], in experiment [1] and in experiment [3] was inactive.
For `Cc1ccc2n[nH]nc2c1`, the result in experiment [1] was inactive.
Regarding `O=Nc1ccc(Nc2ccccc2)cc1`, the compound was called inactive in experiment [2]. Also, the figures for the AC50 in experiment [4] and in experiment [3] were 84 µM (active) and 53.8 µM (active), respectively.
For `CC(C)=CCCC(C)=CCCC(C)=CCO`, the result in experiment [2] and in [3] was inactive. The figures for the AC50 in experiment [4] and in experiment [1] were 95 µM (active) and 54.2 µM (active), respectively.
In the case of `c1ccc2c(c1)c1cccc3ccc4cccc2c4c31`, the outcome in experiment [2] and in experiment [3] was inactive.
Turning to `Nc1ccc(F)c([N+](=O)[O-])c1`, the result in [1] was inactive.
Turning to `Cc1cccc(C)c1C`, the compound was called inactive in experiment [1].
Turning to `O=C(O)c1ccc([N+](=O)[O-])cc1`, the result in experiment [7], in [8], in [9], in experiment [10], in [11] and in experiment [12] was inactive. Further, the outcome in experiment [13], in experiment [14], in experiment [1], in experiment [15] and in experiment [16] was inactive.
